Experimental findings from PubChem BioAssay AID1490 (National Center for Advancing Translational Sciences (NCATS), 2009) are described below.

Structures are written as SMILES. “And” between values parts separate entries of the source, which are not always exact repeats. Identical values can stand only once. Out of some 310,000 compounds screened, about 11,000 (3.5%) were called active. Inconclusive results (about 4%) are left out. Shown is part of a subset that was picked to be rich in actives. Values without a mark were called inactive. Calls follow the shape of the dose curve; as a rule, active = well fitted inhibition curve with a large enough effect; inconclusive = small, poorly fitted or top-dose-only effect, or another doubt; inactive = no such curve, though single readings can be large or run the other way. Non-standard residues stand in square brackets, D forms with d. Residues, ends and D or L forms follow the SMILES beside them. ξ: configuration not given here. *: point of attachment. Cbz = O=C(OCc1ccccc1)*; ξL = CC(C)CC(N)C(=O)O; ξP = O=C(O)C1CCCN1
Potency is read from the fitted curve at half-maximal effect.

The target of this test is 4'-phosphopantetheinyl transferase ffp (Bacillus subtilis) (UniProt Q9F4F7). In words: qHTS Assay for Inhibitors of Bacillus subtilis Sfp phosphopantetheinyl transferase (PPTase).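 Also: the enzyme is Sfp with the accession as filed and its product quenches rhodamine fluorescence.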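 As to largest response in the series, negative = inhibition: 0% = enzyme reaction without inhibitor and -100% = no enzyme wells.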 Conditions: Biochemical Sfp PPTase activity. An excerpt:
Assay Submitter: Michael Burkart, University of California, San Diego
Screening Center PI: Austin, C.P.
Screening Center: NIH Chemical Genomics Center [NCGC]
The covalent attachment of a phosphopantetheinyl (4'-PP) arm to a variety of synthases and other proteins is a key posttranslational protein modification. The 4'-PP is installed on the proteins post-translationally from coenzyme A (CoA) on a conserved serine residue by action of phosphopantetheinyl transferase (PPTase) enzymes. Phosphopantetheinylation is essential for synthase activity, and removal of the PPTase gene precludes natural product synthesis in microorganisms, or in the case of fatty acid biosynthesis, renders the organism unviable. PPTase enzymes belong to a distinct structural superfamily. Within bacteria, these enzymes are grouped into two classes based upon primary structure, the AcpS-Type and Sfp-Type PPTases.
Sfp-type PPTases, corresponding to an activator of surfactin production in Bacillus subtilis, are responsible for modifying type I polyketide and nonribosomal peptide synthases of prokaryotes. Sfp-type PPTases are responsible for the activation of a variety of pathogen-associated virulence factors. Among these compounds are toxins such as mycolactone from Mycobacterium ulcerans, siderophores such as vibriobactin from Vibrio cholerae or mycobactin from Mycobacterium tuberculosis, as well as the mycolic acids which form the waxy cell wall of Mycobacteria. The biosyntheses of these natural products are considered attractive targets for drug design.
In search of small molecule Sfp-PPTase inhibitors, a fluorescence quenching assay was developed for detection of Bacillus subtilis Sfp-PPTase enzymatic activity in a miniaturized high-throughput format. The consensus ybbr acceptor peptide […] was N-terminally labeled with Black Hole Quencher-2 (BHQ-2) and used in combination with rhodamine-labeled coenzyme A as a co-substrate.
Inhibition of Sfp-PPTase was detected by recording the fluorescence intensity change over a 30-minute reaction period at a 525 nm excitation and 598 nm emission. Reagents were supplied by Michael Burkart and Timothy Foley, University of California at San Diego.
This BioAssay deposition is for validation of the developed Sfp-PPtase assay.
Assay Buffer: 50 mM Hepes-Na pH 7.6, 10 mM MgCl2, 0.01% Nonidet P-40, and 0.01% BSA.
3 uL of Sfp-PPTase enzyme (final concentration 15 nM) and 1 uL of substrate mixture (final concentration for rhodamine-CoA and BHQ-2-YbbR 5 uM and 12.5 uM, respectively) dispensed in columns 1, 2, 5 - 48. Columns 1 and 2 used to generate neutral control (uninhibited reaction)
Three uL of reagents, consisting of buffer (in columns 3 and 4 as negative control) and Sfp-PPTase (in columns 1, 2, 5 - 48) were dispensed into 1,536-well Greiner black solid bottom plate. Compounds (23 nL) were transferred via Kalypsys pintool equipped with 1,536-pin array. The plate was incubated for 15 min at room temperature, followed by the addition of 1 uL substrate to start the reaction. The plate was then centrifuged at 1000 rpm for 15 seconds, and the fluorescence intensity recorded on a ViewLux High-throughput CCD imager (Perkin-Elmer) using standard BODIPY optics (525 nm excitation and 598 nm emission). The plate was then incubated for 30 minutes, and a second read on the ViewLux was performed. The fluorescence intensity difference over the 30-minute period was used to calculate the respective reaction rate for each well.
As to `CCOc1ccc(S(=O)(=O)N2CCC(C(=O)NCc3ccccn3)CC2)cc1Cl`, the largest response in the series, negative = inhibition is 5.52%.
Take `O=C(O)c1ccccc1C(=O)Nc1nc(-c2ccccc2)cs1`: the largest response in the series, negative = inhibition was 6.83%.
On the same count and under the same terms, then `O=C1C(=O)N(CCCO)C(c2ccccc2)/C1=C(\O)c1ccc(Br)cc1` (centres undefined), with 6.17%.
Consider `COc1ccc(OCc2nnc3n2N=C(c2ccccc2)C(CC(=O)O)S3)cc1` (centres undefined), for which the Potency was 4.47 µM (active).
As to `CCCOc1cccc(C(=O)NCCCNC(=O)c2cccnc2)c1`, the largest response in the series, negative = inhibition is 1.7%.
For the compound `O=[N+]([O-])c1ccc(N=Cc2c(O)ccc3ccccc23)cc1`, the largest response in the series, negative = inhibition is -6.3%.
Consider `CCOC(=O)C1=C(C)N=C2c3ccccc3C(=O)C2C1c1ccc(Br)cc1` (centres undefined), for which the largest response in the series, negative = inhibition is 10.1%.
For `CC(C)(C)c1cc[n+](-c2[nH]c(=O)sc2/C=N/N=C(\[O-])c2ccccc2)cc1`, the largest response in the series, negative = inhibition is -4.09%.
Turning to `CCCC[C@H]1COCCS(=O)(=O)N1Cc1cccc(Cl)c1`, the largest response in the series, negative = inhibition was -5.24%.
Regarding `Brc1ccc(-c2nn[nH]n2)cc1`, the largest response in the series, negative = inhibition was 19%.
Same read-out and setting: then `O/N=C(\C[n+]1ccccc1)c1ccc(Br)cc1`, with -2.63%; and `Cc1ccc(/C=N/NC(=O)CSc2nc3ccccc3o2)cc1`, with -16.9%.
`CCN(CC)C(=O)COc1coc(CN2CCN(Cc3ccccc3)CC2)cc1=O`: the largest response in the series, negative = inhibition was 12.6%.
As for `CCN(CC)S(=O)(=O)c1cc([N+](=O)[O-])ccc1NNC(=O)Nc1ccccc1`, the Potency was 56.2 µM (active).
In the case of `CC1C(=O)C(C)C(c2ccc(O)cc2)NC1c1ccc(O)cc1` (centres undefined), the largest response in the series, negative = inhibition is 4.83%.
In the case of `CCc1nc(NCCO)c(C#N)c2c1CCCC2`, the largest response in the series, negative = inhibition is -0.704%.
In the case of `Oc1cc2c(cc1O)CN(C(=S)NCCc1ccc(Cl)cc1)CCC2`, the Potency was 56.2 µM (active) and 44.7 µM (active).
With `Oc1ccc(CNc2ccccc2O)cc1`, the Potency is 50.1 µM (active).
With `c1ccc2cc3c(NCCN4CCOCC4)ccnc3cc2c1`, the largest response in the series, negative = inhibition was -20.1%.
For `CCOC(=O)c1c(-c2ccccc2)csc1NC(=S)NC(=O)c1ccccc1`, the largest response in the series, negative = inhibition was -3.92%.
Take `CCOC(=O)c1ccc(NC(=O)CNC(=O)c2ccco2)cc1`: the largest response in the series, negative = inhibition is 7.8%.
Same read-out and setting: the same measure for `COC(=O)[C@@H]1CC2=CC(=O)CC[C@]2(C)[C@@]23O[C@@H]2C[C@@]2(C)[C@@H](CC[C@@]24CCC(=O)O4)[C@H]13`: 10%; for `CC(NCCc1ccc(S(N)(=O)=O)cc1)C(=O)NCc1ccccc1` (centres undefined): 4.54%; for `Cc1cccc(NC(=O)c2sc3nc4c(c(-c5ccco5)c3c2N)CCC4)c1`: -15.6%.
Turning to `O=[N+]([O-])c1cccc(S(=O)(=O)NCc2ccccn2)c1`, the largest response in the series, negative = inhibition was 1.73%.
The same measure, in the same setting: the same measure for `O=C(c1cc(C(=O)N2CCN(c3ccc(F)cc3)CC2)cc([N+](=O)[O-])c1)N1CCN(c2ccc(F)cc2)CC1`: 21.7%.
Consider `COC(=O)C1=CN(Cc2ccc(OC)cc2)C=C(C(=O)OC)C1c1ccc(O)c(OC)c1`, for which the largest response in the series, negative = inhibition is -3.15%.
Same read-out and setting: the same measure for `CCOC(=O)C1=C(C)NC(=O)N(C(C)=O)C1c1ccc(Cl)cc1` (centres undefined): 19%; for `COc1cc(CN2CC(C)CC(C)C2)cc([N+](=O)[O-])c1O` (centres undefined): -8.11%.
Take `c1ccc(-c2ccccc2OCCN2CCCCC2)cc1`: the largest response in the series, negative = inhibition is -19%.
Consider `S=c1nccc(-c2cc(Cl)sc2Cl)[nH]1`, for which the Potency was 79.4 µM (active).
Turning to `CCC(=O)NC(=S)Nc1ccc(NC(=O)c2ccco2)c(Cl)c1`, the Potency was 39.8 µM (active).
As for `CCOC(=O)CSc1nccc(N(C)C)c1C#N`, the largest response in the series, negative = inhibition is -4.04%.
Regarding `Cc1ccc(N2C(=O)CC(Nc3cccc4ccccc34)C2=O)cc1` (centres undefined), the largest response in the series, negative = inhibition was 3.72%.
In the case of `CC1CCN(C(=O)c2ccc3c(c2)NC(=O)CN3)CC1`, the largest response in the series, negative = inhibition is 6.69%.
Turning to `O=C(NCC(=O)N1CCN(c2ccccc2O)CC1)c1ccc2ccccc2c1`, the largest response in the series, negative = inhibition was 2.02%.
The same measure, in the same setting: then `CC(C)CC(NC(=O)C1CCCN1C(=O)[C@@H](C)NC(=O)OCc1ccccc1)C(=O)NCC(N)=O` (some centres undefined) (Cbz-[dA][ξP][ξL]G-NH2), with 4.6%.
As for `O=C(COC(=O)C12CC3CC(CC(C3)C1)C2)NCc1ccco1`, the largest response in the series, negative = inhibition is -10.5%.
Still for that read-out and setting: the same measure for `O=S(=O)(c1cccc(Cn2nnc(-c3ccc(F)cc3)n2)c1)N1CCOCC1`: 3.33%; for `COc1ccccc1C(=O)N/C(=C/c1ccc2c(c1)OCO2)C(=O)Nc1cccc(C(=O)O)c1`: -9.69%.
With `NS(=O)(=O)c1ccc(NC(=S)NNC(=O)c2cccs2)cc1`, the Potency was 15.8 µM (active).
For the compound `COc1ccc(C(=O)NNC(=O)c2cnccn2)cc1[N+](=O)[O-]`, the Potency was 44.7 µM (active).
In the case of `CCCNC(=O)CCc1c(C)nc2c(c(C)nn2-c2ccc(C)cc2)c1C`, the largest response in the series, negative = inhibition was 20.1%.
On the same count and under the same terms, then `CCCn1c(SCC(=O)N2CCc3ccccc32)nnc1-c1ccncc1`, with 15.4%.
